Bioassay records: PubChem, National Center for Advancing Translational Sciences (NCATS)
Tau ThT inhib: blocks human tau fibril formation measured by thioflavin T; Potency, µM (series often up to 57.4 µM), without a hit: at the highest dose activity, negative = inhibition, actives largely listed as inhibitors; recombinant tau K18 P301L, heparin-induced fibrillization, ThT fluorescence; actives 2.1% (n = 270,000); AID 1460; P10636; also: potency is read from the fitted curve at half-maximal effect; nearly all actives have a fitted effect of over 55% in size
Target sequence (P10636 561-689 P618L limits assumed): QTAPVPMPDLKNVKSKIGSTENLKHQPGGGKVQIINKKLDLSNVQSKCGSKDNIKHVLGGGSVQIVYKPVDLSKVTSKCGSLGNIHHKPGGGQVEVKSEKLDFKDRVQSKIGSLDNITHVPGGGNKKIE
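Aggregation was driven by heparin (20 uM final) acting on recombinant tau […] bearing P301L in 100 mM sodium acetate pH 7; fibrils were detected with Thioflavin T.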
Coupling enz: counter-screen for Giardia aldolase inhibitors: coupling enzyme system | coupling enzyme system counterscreen, AmpLite Red fluorescence | activity change, negative = inhibition, % at 58.2 µM, hits read low | actives 0.67% (n = 290,000) | AID 2472; in the data active = activity change below about -30%
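Activity here indicates interference with the coupling reaction, not aldolase inhibition. Compounds at 57.5 uM final met coupling enzymes for 10 min at RT; substrate and AmpLite Red detection followed, with a 525/598 nm fluorescence read after 20 min.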
Tau fluor counter: counter-screen for tau fibril formation inhibitors. actives 0.93% (n = 280,000). Potency, µM (highest dose often 57.7 µM), without a hit: top-dose activity change, negative = decrease. tau K18 P301L (four-repeat tau fragment) Alexa594 fluorescence, heparin fibrillization; also: potency is read from the fitted curve at half-maximal effect; nearly all actives have a fitted effect of over 55% in size
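Human K18 P301L tau (15 uM unlabeled plus 0.24 uM Alexa 594-labeled, final) in 100 mM sodium acetate pH 7 was mixed with compound and 20 uM heparin and incubated 6 hr at 37 C.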
Sfp inh: Sfp phosphopantetheinyl transferase inhibition; Q9F4F7; Biochemical Sfp PPTase activity, qHTS; Potency, µM, for the others: largest response in the series, negative = inhibition, usual class: inhibitors; actives 3.5% (n = 310,000);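 also: the enzyme is Sfp with the accession as filed and its product quenches rhodamine fluorescence; potency is read from the fitted curve at half-maximal effect; 0% = enzyme reaction without inhibitor and -100% = no enzyme wells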
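Compounds were incubated with enzyme (final 15 nM) for 15 min at room temperature before substrate addition started the reaction. Fluorescence at 525 nm excitation, 598 nm emission was recorded immediately and after 30 minutes.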
Tau FP inhib: tau fibrillization inhibition (FP). P10636. K18 P301L tau heparin fibrillization, Alexa594 FP, 6 h. Potency, µM (series often up to 57.7 µM), for inactives: at the highest dose activity, negative = inhibition, usual class: inhibitors. actives 0.39% (n = 280,000); also: potency is read from the fitted curve at half-maximal effect; nearly all actives have a fitted effect of over 55% in size
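FP of Alexa 594-tau after heparin (20 uM) induction. Substrate: human K18 P301L, 15 uM unlabeled, 0.24 uM labeled. Buffer 100 mM sodium acetate pH 7. 6 hr, 37 C.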
Starred values were filed as active, the others as inactive; ? = inconclusive; . = not tested or not shown; [ ] = another dose, or the depositor's remark. Sampled rows, rich in hits. Any-hit rate of the full collection: about 5.2%. Unless noted, calls follow the shape of the dose curve; as a rule, active = well fitted curve in the direction sought with a large enough effect; inconclusive = small, poorly fitted or top-dose-only effect, or another doubt; inactive = no such curve, though single readings can be large; an effect the other way counts as inactive or inconclusive. Unless noted, % is scaled to controls: 0 for no effect and ±100 for the full control effect.

SMILES	Tau ThT inhib	Coupling enz	Tau fluor counter	Sfp inh	Tau FP inhib
COC(=O)C1=C(C)NC(=S)NC1c1ccc(-c2cc(Cl)ccc2Cl)o1 (stereo not drawn)	-3%	0	-11%	40µM*	-17%
COc1ccc(C(=O)/C=C/c2ccc(N3CCCCC3)c([N+](=O)[O-])c2)c(OC)c1	4µM*	-2	?	-11%	4%
Cc1ccc(NC(=O)Cn2c(=O)n(CC3CCCO3)c(=O)c3ccccc32)cc1 (stereo not drawn)	0%	.	-12%	.	-9%
O=C(Nc1ccccc1)[C@@H]1[C@@H]2C(=O)N(c3ccc(F)cc3)C(=O)[C@@H]2[C@H]2C=CC=NN21	?	-4	-9%	35µM*	-1%
Cc1cccc(NC(=O)CSc2nc(C)cc(C)c2C(=O)Nc2ccc(Cl)cc2)c1	8%	.	-3%	.	-9%
CCOC(=O)c1c(NC(=O)c2cc(-c3cccc(OC)c3)on2)sc2c1CCCC2	?	.	-13%	.	-20%
COc1ccc(NC(=O)c2cc(C(C)=O)n3ccccc23)cc1Cl	-13%	.	28µM*[quencher]	.	?
CCN(CC)c1nc2ccccc2c(N)c1-c1ccccc1	-1%	.	-3%	79µM*	4%
CCOC(=O)c1c2c3c(cccc3[nH]c1=O)C(=O)c1ccccc1-2	3%	0	-1%	8%	9%
CCC(C(=O)OC)n1cnc2c(cnn2-c2ccc(F)cc2)c1=O (stereo not drawn)	-6%	.	-12%	.	-1%
OCC(O)C(O)C(O)C(O)C1NCCS1 (stereo not drawn)	20µM*	1	-15%	-3%	?
O=C(N/N=C/c1ccc(-c2cccc([N+](=O)[O-])c2)o1)c1ccccc1O	8.9µM*	1	?	?	7%
CCCC(C)c1nnc(NC(=O)C2CC(=O)N(CCc3ccc(F)cc3)C2)s1 (stereo not drawn)	.	0	.	28µM*	.
COc1ccccc1CNC(=O)C(CC(C)C)N1Cc2ccccc2C1=O (stereo not drawn)	-4%	.	-5%	.	0%
CC(=O)Nc1ccc(S(=O)(=O)NCCc2csc3nc(-c4ccc(Cl)cc4)nn23)cc1	2%	.	-21%	.	?
c1ccc(-c2cn3nc4c(nc3n2)CCCC4)cc1	?	-11	?	79µM*	?
CCOC(=O)CN1NC2(CCCCCC2)NC1=S	-14%	3	-10%	50µM*	11%
O=c1c2c3c(sc2nc(NCCO)n1Cc1ccco1)CCCCC3	?	-2	?	9%	16%
O=C(CNC(=O)/C=C/c1ccco1)N=Nc1c(O)[nH]c2ccccc12	.	1	.	20µM*	.
CCN(c1ccccc1)c1ccc2cc(S(=O)(=O)N3CCCC3)ccc2n1	2%	.	-9%	.	3%
Cc1ccc(/C=C2\SC(=S)N(c3cccnc3)C2=O)o1	16µM*	-25	-18%	50µM*	?
CCN(CC)C(=O)Cn1ncc2c([nH]c3ccc(C)cc32)c1=O	-12%	.	-12%	.	-13%
O=C(O)CC1S/C(=N/N=C/C=C/c2ccccc2[N+](=O)[O-])NC1=O (stereo not drawn)	-15%	-1	-6%	4%	4%
CC(CNC(=O)C1CCN(C(=O)N2CCOc3ccc(Cl)cc32)CC1)c1ccccc1 (stereo not drawn)	-16%	.	2%	.	12%
O=C(O)CCCn1cc(NC(=O)c2cccc(F)c2)cn1	-2%	4	-3%	3%	2%
SMILES	Tau ThT inhib	Coupling enz	Tau fluor counter	Sfp inh	Tau FP inhib
CCOc1ccc(/C=C/C(=O)c2cc(Br)ccc(=O)c2O)cc1	4.5µM*	-2	?	20µM*	?
Cc1cc(Br)ccc1NC(=O)CSc1c2c(nc3ccccc13)CCC2	?	.	-16%	.	1%
O=C(CSc1nnc(CNC(=O)c2ccco2)o1)Nc1ccccc1C(F)(F)F	.	.	.	5%	.
O=C(c1cccc(F)c1)N1CCC2(CC1)CN(c1ccccc1)C2	.	6	.	-11%	.
CCOC(=O)C1=C(C)OC(N)=C(C#N)C1c1ccc(C)o1 (stereo not drawn)	-12%	0	-9%	11%	-2%
Cc1c(O)c(CN2CCCC2)cc2c3c(c(=O)oc12)CCC3	13µM*	1	-22%	-14%	?
COC(=O)c1ccc(NC(=S)NC(=O)c2c(Cl)cnn2C)cc1	1%	4	-7%	50µM*	-4%
COc1cccc(NC(=O)C2CCN(S(=O)(=O)c3c(C)noc3/C=C/c3cccs3)CC2)c1	7%	.	?	.	?
Cc1ccc(NC(=O)C2=C(c3ccccc3)S(=O)(=O)CCS2(=O)=O)cc1	28µM*	-2	-29%	16µM*	28µM*
Cn1cccc1CC(=O)N/N=C\c1ccccc1	-6%	-2	-4%	10%	-3%
O=C(NN1C(=O)C2C(C1=O)C1C=CC2C12CC2)c1ccncc1 (stereo not drawn)	10µM*	13	?	9%	?
Cc1cccc(/C=C2\CS/C(=C\c3cccc(C)c3)C2=O)c1	3.5µM*	1	-19%	-7%	-3%
O=C(NNc1cc(Br)c(O)c(Br)c1)c1ccccc1	5µM*	-21	?	-56%	16µM*
COCCNC(=S)Nc1ccc(N2CCCCC2)cc1	?	1	-10%	13µM*	-5%
CCn1c2ccc(C)cc2c2nnc(NN)nc21	?	-6	-5%	-17%	-13%
O=C1CCc2ccccc2N1	3%	0	2%	23%	3%
O=C(NCCNc1ccc([N+](=O)[O-])cc1)c1ccc(Cl)cc1	8.9µM*	-1	-29%	-7%	-1%
COc1cc(-c2noc(-c3ccc(NCc4ccco4)c([N+](=O)[O-])c3)n2)cc(OC)c1OC	6%	.	-17%	.	-23%
C/C(Cc1ccccc1)=N\NC(=O)c1cccnc1	-5%	2	0%	2%	0%
CC(=O)c1cc(-c2ccccc2)n(CCC(=O)Nc2ccc(C(C)C)cc2)c1C	-16%	.	-26%	.	4%
O=C(NCc1ccccn1)c1ccc(/C=N/O)nc1	-10%	0	-8%	50µM*	-12%
COc1cc2ccccc2cc1C(=O)Nc1ccc2oc(-c3ccc(Cl)cc3)nc2c1	?	.	2%	.	12%
COc1ccccc1OCC(=O)NNc1c2ccccc2nc2ccccc12	18µM*	1	16µM*[quencher]	5%	?
CCCCn1c(-c2csc(CC)c2)n[nH]c1=S	6%	12	2%	20µM*	5%
COc1ccc(O)c(/C=N/Nc2nc3ccccc3[nH]2)c1	14µM*	-2	?	?	7%
